# Data as given in PubChem BioAssay (NCATS).
# Inconclusive results are not listed. Where a call stands in place of a potency, no number is given. Values without a mark were called inactive. The source made the active and inactive calls. Calls come from the whole dose curve; as a rule, active = well fitted cell-killing curve with a large enough effect; inconclusive = small, poorly fitted or top-dose-only effect, or effect the other way; inactive = no such curve, though single readings can be large or run the other way.
# Assay: Viability qHTS for spleen associated tyrosine kinase inhibitor (SYKi) naive MV4-11 cells (AID 1963823); note: nearly all actives have a fitted effect of over 40% in size
# Conditions: MV4-11 AML viability, CellTiter-Glo luminescence, 72 h; series mostly up to 45 µM
# Summary of the method: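 Viability of MV4-11 AML cells lacking prior SYK inhibitor exposure is scored by CellTiter-Glo luminescence following 72 hr compound incubation at 37 C, 5% CO2, seeded at 500 cells per well.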
# Potency is the fitted concentration of half-maximal effect.
Structure (SMILES),Potency,viability (% of control)
CC(C)=CCC/C(C)=C/CO[C@@H]1O[C@H](CO[C@@H]2O[C@@H](CO)[C@H](O)[C@H]2O)[C@@H](O)[C@H](O)[C@H]1O,inactive,
C/C(CO)=C1/CCC23COC(C2)C(O)(C(=O)O)CCC13 (centres undefined),inactive,
CC(C)C1C(OC(=O)/C=C/c2ccccc2)CC2(C)OC2CCC2(C)OC2C1O (centres undefined),inactive,
CC(=O)O[C@H]1C[C@@H](O)C(C)(C)C2C[C@@H](OC(C)=O)[C@]3(C)C(CC[C@@]4(C)[C@H](c5ccoc5)OC(=O)[C@H]5O[C@]543)[C@]21C (some centres undefined),inactive,
C/C=C1\[C@H](O[C@@H]2O[C@H](CO)[C@@H](O)[C@H](O)[C@H]2O)OC=C(C(=O)O)[C@H]1CC(=O)OCCc1ccc(O)cc1,inactive,
COC(=O)C1=COC(OC2OC(CO)C(O)C(O)C2O)C2C1CC(OC(=O)C(O)CC(=O)O)C2C (centres undefined),inactive,
CN(C)CC1CCn2c(c(C3=C(c4cn(C)c5ccccc45)C(=O)NC3=O)c3ccccc32)C1 (centres undefined),1.46 µM (active),
C=C1C(=O)O[C@H](CCC)[C@H]1C(=O)O,inactive,
OCC1OC(Oc2cc(O)c3c(c2)OC(c2ccc(O)cc2)C(O)C3)C(O)C1O (centres undefined),inactive,
O=C(OC[C@H]1O[C@@H](Oc2ccccc2COC(=O)C2(O)C=CCCC2O)[C@H](O)[C@@H](O)[C@@H]1O)c1ccccc1 (some centres undefined),inactive,
CC(=O)O[C@@H]1[C@H](OC(C)=O)C[C@@]2(C)C(CC[C@@H](C)[C@]23Cc2c(O)cc4c(c2O3)CN([C@@H](CCC(=O)O)C(=O)O)C4=O)C1(C)C (some centres undefined),inactive,
CC(C(=O)O)C1CCC2(C)C3C(=O)C=C4C(CCC(=O)C4(C)C)C3(C)CCC12C (centres undefined),inactive,
COc1cc(/C=C/C(=O)OC2CC(OC(C)=O)C(OC(C)=O)C3C2CCC2C(=O)OC(c4ccoc4)CC23C)ccc1O[C@@H]1O[C@H](CO)[C@@H](O)[C@H](O)[C@H]1O (some centres undefined),inactive,
C[C@H](/C=C/[C@@]1(O)[C@H](C)CC(=O)CC1(C)C)O[C@@H]1O[C@H](CO[C@@H]2OC[C@@H](O)[C@H](O)[C@H]2O)[C@@H](O)[C@H](O)[C@H]1O,inactive,
CC1(C)CCC2(C(=O)OC3OC(COC4OC(CO)C(O)C(O)C4O)C(O)C(O)C3O)CCC3(C)C(=CCC4C5(C)CCC(O)C(C)(C(=O)O)C5CCC43C)C2C1O (centres undefined),,83.4% [at 9.25 µM]
Cc1ccc(C(=O)/C=C/c2ccccc2)s1,8.2 µM (active),
CNC(=S)NS(=O)(=O)c1cc(CCNC(=O)c2cc(Cl)ccc2OC)ccc1OC,inactive,

Structure (SMILES),Potency,viability (% of control)
Cc1cn([C@H]2C[C@H](O)[C@@H](CO)O2)c(=O)nc1N,inactive,
Nc1ccc(-c2cccc3c(=O)cc(N4CCOCC4)oc23)cc1,9.2 µM (active),
O=C(c1ccc(F)c(F)c1Nc1ccc(I)cc1F)N1CC(O)(C2CCCCN2)C1 (centres undefined),0.184 µM (active),
CN(CCc1ccc(Nc2ncc(-c3cccnc3)s2)cc1)Cc1ccccc1,0.366 µM (active),
C[C@H](O)[C@H](O)/C=C/c1cccc(O)c1CO,inactive,
C[C@@]1(O)[C@H](O)[C@@H](CO)O[C@H]1n1cnc2c(=O)[nH]c(N)nc21,inactive,
CC(C)=C1CC2C(CCC2(C)O)C(C)(O)CC1=O (centres undefined),inactive,
Clc1ccccc1CNCC1CCC(CNCc2ccccc2Cl)CC1 (centres undefined),11.6 µM (active),
Oc1ccc(CNc2ccccc2F)c2cccnc12,2.91 µM (active),
CC1CCC23COC(=O)C2=CC(O)CC3C1(C)CCc1ccoc1 (centres undefined),inactive,
CC1C2=CC(=O)OC2(O)CC2C1C(OC(=O)c1ccccc1)C(OC(=O)c1ccccc1)C1(O)C2(C)CCC(O)C1(C)C(=O)O (centres undefined),inactive,
CC(C)[C@@H](C)/C=C/[C@@H](C)[C@H]1CC[C@H]2C3=CC=C4C[C@@H](O)CC[C@]4(C)C3=CC[C@]12C,16.4 µM (active),
COc1c2c(c(C)c3c1C(=O)OC3)OC1(C)CC(O)C34OC(OC)(CC(OC(C)=O)C3(C)C1C2)OC4(C)C (centres undefined),inactive,
CC(=O)c1c(OCCN2CCCCC2)c(OCCC(C)c2ccc(F)cc2)c2oc(C)nc2c1C (centres undefined),10.3 µM (active),
C[C@@H]1CN(Cc2ncccn2)C[C@H]1c1nc2c(cnn2C2CCOCC2)c(=O)[nH]1,inactive,
O=C(OC[C@H]1O[C@H](O[C@H]2CO[C@H](CO)[C@@H](O)[C@@H]2O)[C@H](O)[C@@H](O)[C@H]1O)c1ccccc1,inactive,
CC(C)c1ccc2c(c1)C(O)CC1C(C)(C(=O)O)CCCC21C (centres undefined),inactive,
